Among the data in the antibiotic and cytotoxicity screens of Wong et al. (2023) are cytotoxicity call values, retold here.

Screen size: about 39,000 compounds; about 1,500 (3.8%) were called active. What follows is part of a selection rich in actives, with near analogues and random picks from the rest.

This test relates to HSkMC (human skeletal muscle cells). Description: cytotoxicity call (relative viability < 0.9). The note with it: 10 µM.
In the case of `C[C@@H]1CCCCO[C@H](CN(C)Cc2ccc(C(F)(F)F)cc2)[C@@H](C)CN([C@H](C)CO)C(=O)c2cc(NS(=O)(=O)c3ccc(Cl)cc3)ccc2O1`, the cytotoxicity call was “inactive”.

With `Cc1noc(C)c1S(=O)(=O)N(C)C[C@H]1Oc2ccc(NS(=O)(=O)c3cn(C)cn3)cc2CC(=O)N([C@@H](C)CO)C[C@@H]1C`, the cytotoxicity call is “inactive”.

`COc1ccc(S(=O)(=O)N(C)C[C@H]2OCCCC[C@@H](C)Oc3ccc(NC(=O)Nc4ccc(C(F)(F)F)cc4)cc3C(=O)N([C@H](C)CO)C[C@H]2C)cc1`: the cytotoxicity call was “inactive”.

Turning to `COc1ccc(NC(=O)Nc2ccc3c(c2)C(=O)N([C@H](C)CO)C[C@@H](C)[C@@H](CN(C)Cc2ccc(C(=O)O)cc2)OCCCC[C@H](C)O3)cc1`, the cytotoxicity call was “inactive”.

Regarding `C[C@@H]1CN([C@H](C)CO)C(=O)Cc2cc(NS(=O)(=O)c3cccs3)ccc2O[C@H]1CN(C)Cc1ccc(Cl)c(Cl)c1`, the cytotoxicity call is “active”.

On to `CO[C@@H]1[C@@H](O[C@@H]2O[C@H](C)[C@@H](O[C@H]3C[C@@](C)(O)[C@@H](OC(=O)CC(C)C)[C@H](C)O3)[C@H](N(C)C)[C@H]2O)[C@@H](CC=O)C[C@@H](C)[C@@H](O)/C=C\C=C/C[C@@H](C)OC(=O)C[C@H]1OC(C)=O`, for which the cytotoxicity call was “inactive”.

On to `C[C@@H]1CN([C@H](C)CO)C(=O)c2cc(NC(=O)Cc3cn(C)c4ccccc34)ccc2O[C@@H]1CN(C)C(=O)Nc1cccc2ccccc12`, for which the cytotoxicity call was “active”.

On to `COc1ccc(S(=O)(=O)N(C)C[C@@H]2Oc3ccc(NC(=O)Nc4c(C)noc4C)cc3CC(=O)N([C@@H](C)CO)C[C@H]2C)cc1`, for which the cytotoxicity call is “inactive”.

For the compound `C[C@H](CO)N1C[C@H](C)[C@H](CN(C)CC2CCCCC2)Oc2ccc(NC(=O)Nc3ccc(F)cc3)cc2C1=O`, the cytotoxicity call is “inactive”.

For the compound `COc1cccc(CNC(=O)C[C@H]2C=C[C@H](NC(=O)C3CCOCC3)[C@H](CO)O2)c1`, the cytotoxicity call is “inactive”.

Take `C[C@H](CO)N1C[C@H](C)[C@@H](CN(C)C(=O)Nc2ccc(F)cc2)Oc2c(NS(=O)(=O)c3cn(C)cn3)cccc2C1=O`: the cytotoxicity call is “inactive”.

For `C[C@@H]1CCCCO[C@H](CN(C)CC2CCCCC2)[C@H](C)CN([C@@H](C)CO)C(=O)c2cc(NC(=O)Nc3ccc(C(F)(F)F)cc3)ccc2O1`, the cytotoxicity call was “active”.

Consider `C[C@@H]1CCCCO[C@@H](CN(C)CC2CC2)[C@@H](C)CN([C@H](C)CO)C(=O)c2cc(NC(=O)Nc3cccc4ccccc34)ccc2O1`, for which the cytotoxicity call was “inactive”.

For `COC1=C(OC)C(=O)C(CCCCCCCCCC[P+](c2ccccc2)(c2ccccc2)c2ccccc2)=C(C)C1=O`, the cytotoxicity call was “active”.

As to `C[C@H]1CN([C@@H](C)CO)C(=O)c2cc(NC(=O)Nc3ccc4c(c3)OCO4)ccc2O[C@@H]1CN(C)Cc1ccc(Cl)c(Cl)c1`, the cytotoxicity call is “inactive”.

On to `Cc1ccc(S(=O)(=O)N(C)C[C@H]2Oc3c(NC(=O)Nc4ccc(C(F)(F)F)cc4)cccc3C(=O)N([C@@H](C)CO)C[C@@H]2C)cc1`, for which the cytotoxicity call was “inactive”.

As for `NCc1cn(Cc2ccc(Cl)c(Cl)c2)cn1`, the cytotoxicity call was “inactive”.

`COc1cc(NC(=O)c2cccc(-n3cc(NC(=O)Nc4cccc(C)c4)cn3)c2)cc(OC)c1OC`: the cytotoxicity call was “active”.

As for `C[C@H](CO)N1C[C@H](C)[C@H](CN(C)C(=O)Nc2ccc(C(F)(F)F)cc2)Oc2c(NS(=O)(=O)c3ccc(Cl)cc3)cccc2C1=O`, the cytotoxicity call is “active”.

With `C[C@@H]1CCCCO[C@@H](CN(C)S(=O)(=O)c2ccc(F)cc2)[C@@H](C)CN([C@@H](C)CO)C(=O)c2cc(NC(=O)NC3CCCCC3)ccc2O1`, the cytotoxicity call was “inactive”.

For the compound `C[C@@H]1CN([C@H](C)CO)C(=O)c2cc(NC(=O)Nc3ccc(C(F)(F)F)cc3)ccc2O[C@@H](C)CCCCO[C@H]1CN(C)S(=O)(=O)c1ccc(Cl)cc1`, the cytotoxicity call is “inactive”.

On to `C[C@H]1CN([C@@H](C)CO)C(=O)c2c(c3ccccc3n2C)-c2ccccc2CO[C@@H]1CN(C)Cc1cccc(C(F)(F)F)c1`, for which the cytotoxicity call is “active”.

As for `CCOC(=O)c1c(CN2CCN(Cc3ccccc3)CC2)n(-c2ccccc2)c2cc(Br)c(O)cc12`, the cytotoxicity call is “inactive”.

`C[C@H]1CN([C@@H](C)CO)C(=O)c2cc(NS(C)(=O)=O)ccc2O[C@@H]1CN(C)S(=O)(=O)c1ccc(Cl)cc1`: the cytotoxicity call is “inactive”.

Take `CCCC(=O)Nc1ccc2c(c1)C(=O)N(C)C[C@@H](OC)[C@@H](C)CN(Cc1ccc(-c3ccccn3)cc1)[C@@H](C)CO2`: the cytotoxicity call is “inactive”.

Consider `C[C@H]1CN([C@@H](C)CO)C(=O)Cc2cc(NC(=O)Cn3cnnn3)ccc2O[C@H]1CN(C)Cc1ccccc1`, for which the cytotoxicity call is “inactive”.

With `O=C(O)CC(O)(CC(=O)O)C(=O)O.[LiH].[LiH].[LiH]`, the cytotoxicity call was “inactive”.

With `C[C@@H]1CN([C@H](C)CO)C(=O)c2cc(NS(=O)(=O)c3ccccc3)ccc2O[C@@H](C)CCCCO[C@H]1CN(C)S(=O)(=O)c1ccc(Cl)cc1`, the cytotoxicity call was “active”.

Consider `Nc1ccn([C@H]2O[C@@H](CO)[C@@H](O)[C@@H]2O)c(=O)n1`, for which the cytotoxicity call is “inactive”.

On to `CN1CCC2(CC1)CN(C(=O)CNC(N)=O)CCCN2C`, for which the cytotoxicity call is “inactive”.

Regarding `COc1ccccc1S(=O)(=O)N[C@H]1CC[C@H](CCNC(=O)C2CC2)O[C@H]1CO`, the cytotoxicity call is “inactive”.

Take `COc1ccc(NC(=O)Nc2cccc3c2O[C@@H](CN(C)C(=O)Nc2cccc4ccccc24)[C@@H](C)CN([C@@H](C)CO)C3=O)cc1`: the cytotoxicity call was “inactive”.

`C[C@H](CO)N1C[C@H](C)[C@H](CN(C)Cc2ccc(Oc3ccccc3)cc2)Oc2ccc(NC(=O)NC3CCCCC3)cc2C1=O`: the cytotoxicity call was “inactive”.

Take `Cc1ccc(S(=O)(=O)Nc2ccc3c(c2)CC(=O)N([C@H](C)CO)C[C@H](C)[C@@H](CN(C)Cc2ccncc2)O3)cc1`: the cytotoxicity call was “inactive”.

Turning to `Cc1noc(C)c1NC(=O)Nc1ccc2c(c1)C(=O)N([C@@H](C)CO)C[C@@H](C)[C@@H](CN(C)C(=O)C1CCCCC1)OCCCC[C@H](C)O2`, the cytotoxicity call was “inactive”.

As to `COc1ccc(S(=O)(=O)Nc2ccc3c(c2)C(=O)N([C@H](C)CO)C[C@H](C)[C@H](CN(C)Cc2ccc(-c4ccccc4)cc2)O3)cc1`, the cytotoxicity call was “inactive”.

As to `CNC[C@H]1Oc2c(NS(=O)(=O)c3cn(C)cn3)cccc2C(=O)N([C@H](C)CO)C[C@H]1C`, the cytotoxicity call was “inactive”.

As to `Cc1noc(C)c1NC(=O)N(C)C[C@@H]1OCCCC[C@H](C)Oc2ccc(NS(=O)(=O)c3ccc(F)cc3)cc2C(=O)N([C@H](C)CO)C[C@@H]1C`, the cytotoxicity call is “inactive”.

For `C[C@@H]1CN([C@@H](C)CO)C(=O)c2cccc(NC(=O)Nc3ccccc3)c2O[C@@H]1CN(C)Cc1ccc(Oc2ccccc2)cc1`, the cytotoxicity call is “inactive”.

With `Cc1ccc(S(=O)(=O)Nc2ccc3c(c2)C(=O)N([C@H](C)CO)C[C@@H](C)[C@@H](CN(C)Cc2ccc(Cl)c(Cl)c2)OCCCC[C@H](C)O3)cc1`, the cytotoxicity call is “inactive”.

`CC(=O)NC[C@H]1CN(c2ccc(N3CCN(C(=O)CO)CC3)c(F)c2)C(=O)O1`: the cytotoxicity call was “inactive”.

Turning to `C[C@H](CO)N1C[C@H](C)[C@H](CN(C)CC2CCCCC2)Oc2ccc(NC(=O)Nc3ccc(C(F)(F)F)cc3)cc2C1=O`, the cytotoxicity call is “active”.

In the case of `C[C@@H]1CN([C@H](C)CO)C(=O)Cc2cc(NC(=O)C3CCCCC3)ccc2O[C@@H]1CN(C)Cc1ccc(Cl)c(Cl)c1`, the cytotoxicity call was “active”.

For the compound `Cc1noc(C)c1NC(=O)Nc1ccc2c(c1)C(=O)N([C@@H](C)CO)C[C@H](C)[C@H](CN(C)Cc1ccc(C(=O)O)cc1)OCCCC[C@@H](C)O2`, the cytotoxicity call is “inactive”.

As for `Cc1ccc(S(=O)(=O)N(C)C[C@H]2Oc3ncc(-c4ccncc4)cc3C(=O)N([C@H](C)CO)C[C@H]2C)cc1`, the cytotoxicity call is “inactive”.

Turning to `COc1ccc(C#Cc2cnc3c(c2)C(=O)N([C@H](C)CO)C[C@H](C)[C@@H](CN(C)C(=O)CC2CC2)O3)cc1`, the cytotoxicity call was “inactive”.

Take `C[C@H]1O[C@@H](O[C@H]2CC[C@@]3(C)[C@@H](CC[C@@]4(C)[C@@H]3CC=C3[C@H]5C[C@](C)(C(=O)O)CC[C@]5(C(=O)O[C@H]5O[C@@H](CO)[C@@H](O)[C@@H](O)[C@@H]5O)CC[C@@]34C)[C@@]2(C)CO)[C@@H](O)[C@@H](O[C@H]2O[C@@H](CO)[C@@H](O)[C@@H](O)[C@@H]2O)[C@@H]1O`: the cytotoxicity call was “inactive”.

`CNC(=O)c1cccc(S(N)(=O)=O)c1`: the cytotoxicity call was “inactive”.

`O=C(NO)c1cn(CC(=O)N2CCC3(CC2)C(=O)NCN3c2ccccc2)nn1`: the cytotoxicity call is “inactive”.

As to `COCC(=O)Nc1ccc2c(c1)C(=O)N(C)C[C@@H](OC)[C@@H](C)CN(Cc1ccccc1OC)[C@@H](C)CO2`, the cytotoxicity call was “inactive”.

Consider `C[C@H](CO)N1C[C@H](C)[C@@H](CN(C)Cc2ccc(Oc3ccccc3)cc2)Oc2c(NC(=O)c3ccc(-c4nccs4)cc3)cccc2C1=O`, for which the cytotoxicity call was “inactive”.

On to `Cc1cc(C(=O)Nc2ccc3c(c2)C(=O)N(C)[C@@H]2CC[C@H](CC(=O)NCC(F)(F)F)O[C@@H]2CO3)no1`, for which the cytotoxicity call is “inactive”.

For the compound `COc1ccc(NC(=O)Nc2ccc3c(c2)CC(=O)N([C@H](C)CO)C[C@H](C)[C@H](CN(C)Cc2ccc(Oc4ccccc4)cc2)O3)cc1`, the cytotoxicity call was “inactive”.

For `C[C@@H](O[C@H]1OCCN(Cc2n[nH]nc2CN(C)C)[C@H]1c1ccc(F)cc1)c1cc(C(F)(F)F)cc(C(F)(F)F)c1`, the cytotoxicity call was “inactive”.

Regarding `c1cc(CCN2CCNCC2)ccn1`, the cytotoxicity call was “inactive”.

As to `CCc1nccn1CC(=O)N[C@H]1C[C@@H](C(=O)OC)N(C)C1`, the cytotoxicity call was “inactive”.

In the case of `COc1ccc(NC(=O)Nc2ccc3c(c2)C(=O)N([C@H](C)CO)C[C@@H](C)[C@H](CN(C)C(=O)Nc2c(C)noc2C)OCCCC[C@@H](C)O3)cc1`, the cytotoxicity call is “inactive”.
